# Autofluor counter: flagged as autofluorescent in microsphere protease counterscreen; 360,000 compounds, 3.1% hits; compound autofluorescence counterscreen, microsphere flow cytometry; active compounds read high; AID 624483; fluorescence intensity (concentration not given with the values); in the data active means fluorescence intensity above about 16000; inconclusive means no clear call, values can overlap the other calls
# BoNT-A LC inh2: blocks Botulinum neurotoxin A light chain protease; AID 588499; inhibition, % at 10 µM; 360,000 compounds, 0.17% hits; multiplex microsphere protease substrate cleavage, flow cytometry; further: plate controls were buffer without enzyme for full effect and enzyme alone for no effect
# BH1578 lux ind: induces V. cholerae light production without autoinducers; 350,000 compounds, 0.16% hits; V. cholerae BH1578 lux reporter, luminescence, 6 h; AID 588436; activation, % at 18.7 µM; in the data active means activation mostly above about 9.7%, no sharp cut-off; inconclusive means no clear call, values can overlap the other calls; inactive means mostly below about 3.7%
# Anthrax LF prot: blocks Bacillus anthracis lethal factor protease; 360,000 compounds, 0.12% hits; P15917; inhibition, % at 10 µM; multiplex microsphere protease cleavage assay, LF; further: plate controls were buffer without enzyme for full effect and enzyme alone for no effect
# BoNT F protease: inhibitors of Botulinum neurotoxin F light chain protease. Multiplex microsphere protease cleavage assay, flow cytometry. inhibition, % at 10 µM. 360,000 compounds, 0.22% hits; in the data active means inhibition above about 35%, passing the limit was not always enough; inconclusive means no clear call, values can overlap the other calls; further: plate controls were buffer without enzyme for full effect and enzyme alone for no effect
# Active calls of the source: *; i = inactive; ? = inconclusive; / = no result shown; ! = not confirmed by another sample. An excerpt weighted towards active compounds, which were near 3.5% of everything screened. Unless noted, no stated cut-off is given here; in the data, active means inhibition above about 30%; inconclusive means no clear call, values can overlap the other calls; inactive means below that.
SMILES,Autofluor counter,BoNT-A LC inh2,BH1578 lux ind,Anthrax LF prot,BoNT F protease
O=C1C2CC=CCC2C(=O)N1CC(=O)N(Cc1ccccc1)C1CCS(=O)(=O)C1 (stereo unspecified),22395*,1.4,-2.0,-4.1,4.3
Cc1cc2ccccc2n1CCNC(=O)c1cccs1,1143,78.7*,-0.2,-97.1,-135.7
Cn1ncc2c(NNC(=O)C3CCCCC3)ncnc21,3744,-1.1,-0.3,2.1,-2.3
Cc1cc(C)c(OCCCCNCc2ccccc2)c(Cl)c1,21662*,?,-1.9,-2.6,-20.9
Cc1nc(N2CCN(c3ccccc3)CC2)nc2c1C(=O)CCC2,22851*,0.7,-2.1,-2.7,-0.4
COc1ccc([C@@H]2C[C@H]3CN(Cc4ccccc4OC)C(=O)[C@]34CCCN24)cc1C,19989*,-3.9,-0.4,8.3,31.5
NC(=O)C(=O)NCCCN1CCOCC1,4414,-0.1,-0.3,1.2,-2.0
O=C(c1ccc(COc2ccccc2[N+](=O)[O-])o1)N1CCCCC1,19870*,0.5,0.6,-0.8,-0.6
COCCN(C(=O)COC(=O)C1(c2ccccc2)CC1)c1c(N)n(CC(C)C)c(=O)[nH]c1=O,6952,-4.3,i,4.7,-7.5
CCc1ccc(NC(=O)c2ccccc2SC)cc1,4713,-0.8,-4.5,-6.5,-3.5
O=C1CN(C(=O)CNCc2ccccc2)c2ccccc2N1,5817,-1.8,i,-5.3,0.7
CCOc1ccc(NC(=O)CN(C)C(=O)c2cccc(S(=O)(=O)N3CCN(C)CC3)c2)cc1OCC,2869,0.2,i,-12.5,-5.4
O=S(=O)(NCC1CCCO1)c1ccc(S(=O)(=O)N(Cc2ccc(F)cc2)C2CCCCC2)cc1 (stereo unspecified),21632*,1.8,-0.1,-0.2,4.7
CCOC(=O)c1cc(CC)sc1NC(=O)COC,18881*,2.1,i,0.2,2.2
CCCCNC(=O)c1ccc(CNc2c(N3CCC(C(=O)OCC)CC3)c(=O)c2=O)cc1,23374*!,-0.3,-1.9,-4.3,-4.5
O=C(NCc1ccco1)c1cc(-c2ccccc2)on1,10490,-0.2,-12.5,-4.5,-1.3
CCOC(=O)C1=C(C)OC(N)=C(C#N)C1c1ccoc1 (stereo unspecified),16971*,-1.8,i,-2.0,-4.3
O=C(COc1ccccc1)N1CCNC1=O,21620*,1.5,i,-1.7,1.9
CC(CC(=O)OCC(=O)Nc1ccc2[nH]c(=O)[nH]c2c1)c1ccccc1 (stereo unspecified),2780,0.5,-0.4,-9.7,-11.7
O=C(NCCc1ccc(Cl)cc1)c1ncn[nH]1,4133,-1.2,i,-1.5,-21.0
O=C(C[n+]1cc(Br)cc2ccccc21)c1ccc(Br)cc1,6312,120.0*,0.0,45.3*,-1.2
CC(=O)c1cccc(NC(=S)NC(=O)c2ccccc2)c1,2371,-0.9,-0.4,-0.4,-9.7
O=C(Cc1ccc(F)cc1)Nc1nnc(-c2ccc(F)cc2)o1,6113,-1.8,i,-3.1,-3.0
Cc1cc(N2O[C@]34C=C[C@]25C[C@@H](O)CC[C@]5(C)C3CC[C@]2(C)[C@@H]([C@H](C)/C=C/[C@H](C)C(C)C)CC[C@H]24)no1 (stereo partly specified),3404,-0.7,-0.7,-5.0,2.1
CC1C/C(=N/NC(=O)c2cccc(F)c2)c2ccc(O)cc2C1 (stereo unspecified),20922*,0.0,i,0.5,-1.6
SMILES,Autofluor counter,BoNT-A LC inh2,BH1578 lux ind,Anthrax LF prot,BoNT F protease
CC1(C)CC(=O)C(C=NCC2CCCO2)=C(O)C1 (stereo unspecified),25274*,-2.8,i,-2.4,-4.8
Sc1oc(-c2ccccc2)cc1C=Nc1ccccc1,24473*,-2.1,-0.6,-4.1,-8.7
COc1cc(OC)cc(C(=O)N(CN2CCCC2=O)c2ccccc2OC)c1,18589*,-6.2,5.3,0.2,-13.6
COc1ccc(S(=O)(=O)NC2CCCCCC2)cc1C(N)=O,5950,-0.4,i,-2.4,4.5
CCOc1ccc(/C=C/[N+](=O)[O-])c2ccccc12,6477,47.0*,-0.2,28.5,16.1
COc1ccc(S(=O)(=O)N(C)CC(=O)N2CCN(C)CC2)cc1C,23309*,-2.2,i,-0.4,-3.6
CCCCn1cnc(C(=O)OCC)c1N,2326,0.8,-0.4,-0.4,-1.5
O=C(NC(Cc1c[nH]c2ccccc12)C(=O)O)c1ccc(Br)cc1 (stereo unspecified),2115,0.0,i,-1.8,-7.0
Cc1ccc([C@H]2C[C@H](O)[C@@H](n3cc(C4CC4)nn3)CN2C(=O)C2CCCCC2)cc1,3731,-0.3,-0.4,-0.6,-1.2
COC(=O)N/N=C/c1cc(C)n(-c2ccc(F)cc2)c1C,4668,0.6,i,-4.4,2.3
CC1CCN(CCCn2c(=S)[nH]c3ccc(N4CCOCC4)cc3c2=O)CC1,22801*,-1.9,i,-1.1,-3.3
